Data reported in PubChem BioAssay.
Activity calls are given as the source filed them.

Columns and labels:
[1] = system: Human papillomavirus type 1a protein E7 (residues 44-93); experiment: small molecules binding HPV E7 44-93 – biochemical, small-molecule microarray, residues 44-93, 635 nm fluorescence, primary screen (AID 1108); details: fluorescence 635 nm, higher = more signal;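 also: E7 fragment applied at 1 µg/mL in TBST for 1 h at 4 C; score combines spot fluorescence with its signal to noise ratio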
[2] = hepatitis C replication reporter changes, two-sided – Huh7 cells, luciferase reporter, HCV replication inhibitor project, primary screen (AID 1109); details: Huh7 HCV replicon luciferase reporter, 48 h; higher = more signal;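 also: huh7 hepatoma cells harbouring a luciferase neomycin HCV replicon reporter; luciferase luminescence as measure of HCV replicon replication; test concentration not given here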
[3] = molecular target: Left-right determination factor 2 (Homo sapiens) (UniProt O00292); experiment: small molecules binding LEFTY2 protein – biochemical, small-molecule microarray, 635 nm fluorescence scan, primary screen (AID 1110); details: higher = more signal
Chain of Left-right determination factor 2 (Homo sapiens) (O00292 whole entry, looked up): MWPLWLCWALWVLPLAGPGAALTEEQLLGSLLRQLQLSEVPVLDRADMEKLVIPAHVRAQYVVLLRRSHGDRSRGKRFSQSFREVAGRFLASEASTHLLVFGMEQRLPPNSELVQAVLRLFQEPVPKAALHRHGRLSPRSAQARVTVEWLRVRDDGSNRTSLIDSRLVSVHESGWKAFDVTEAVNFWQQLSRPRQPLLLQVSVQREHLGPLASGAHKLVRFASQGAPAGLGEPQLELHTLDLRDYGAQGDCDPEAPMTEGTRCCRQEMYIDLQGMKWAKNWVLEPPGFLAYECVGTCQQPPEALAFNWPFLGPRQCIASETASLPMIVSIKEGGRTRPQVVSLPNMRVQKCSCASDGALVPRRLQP

[4] = molecular target: Calmodulin-1 (Homo sapiens) (UniProt P0DP23); experiment: small molecules binding calmodulin-1 with EGTA – biochemical, small-molecule microarray, Cy5-labelled CALM1, profiling panel (AID 1111); details: Cy5-CALM1 binding fluorescence, higher = more signal;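 also: labelled calmodulin applied in Tris saline Tween buffer holding calcium plus EGTA and DTT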
[5] = molecular target: Calmodulin-1 (Homo sapiens) (UniProt P0DP23); experiment: small molecules binding Ca-loaded calmodulin-1 – biochemical, small-molecule microarray, Cy5-labelled CALM1, plus calcium, artefact control for SMM control-protein annotation, profiling panel (AID 1112); details: Cy5-CALM1 binding fluorescence, higher = more signal;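 also: score merges spot fluorescence with signal to noise from triplicate slides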
[6] = probe aWnt5a binding to arrayed compounds – biochemical, biotinylated probe, 635/667 nm fluorescence, primary screen (AID 1113); details: small-molecule microarray, higher = more signal;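 also: score merges 667 nm fluorescence intensity with signal-to-noise per printed feature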
[7] = probe aShh binding to arrayed compounds – biochemical, biotinylated probe, 635/667 nm fluorescence, primary screen (AID 1114); details: small-molecule microarray, higher = more signal;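 also: probe is biotin-labelled aShh protein from a stem cell growth factor screen; measures binding of labelled protein to compounds printed on the slide; score merges feature fluorescence at 667 nm with signal-to-noise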
[8] = probe aNog binding to arrayed compounds – biochemical, biotinylated probe, 635/667 nm fluorescence, primary screen (AID 1115); details: small-molecule microarray, higher = more signal;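 also: probe is biotinylated aNog protein used at 0.15 µg/mL for 1 h at 4 C; z-score combines 667 nm fluorescence of each spot with its signal to noise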
[9] = molecular target: Torsin-1A-interacting protein 1 (Homo sapiens) (UniProt Q5JTV8); experiment: compound microarray binding of lysate hLAP1 – cell lysate, small-molecule microarray, COS7 lysate, 635/667 nm fluorescence, primary screen (AID 1116); details: 635 nm fluorescence, higher = more signal
Chain of Torsin-1A-interacting protein 1 (Homo sapiens) (Q5JTV8 whole entry, looked up): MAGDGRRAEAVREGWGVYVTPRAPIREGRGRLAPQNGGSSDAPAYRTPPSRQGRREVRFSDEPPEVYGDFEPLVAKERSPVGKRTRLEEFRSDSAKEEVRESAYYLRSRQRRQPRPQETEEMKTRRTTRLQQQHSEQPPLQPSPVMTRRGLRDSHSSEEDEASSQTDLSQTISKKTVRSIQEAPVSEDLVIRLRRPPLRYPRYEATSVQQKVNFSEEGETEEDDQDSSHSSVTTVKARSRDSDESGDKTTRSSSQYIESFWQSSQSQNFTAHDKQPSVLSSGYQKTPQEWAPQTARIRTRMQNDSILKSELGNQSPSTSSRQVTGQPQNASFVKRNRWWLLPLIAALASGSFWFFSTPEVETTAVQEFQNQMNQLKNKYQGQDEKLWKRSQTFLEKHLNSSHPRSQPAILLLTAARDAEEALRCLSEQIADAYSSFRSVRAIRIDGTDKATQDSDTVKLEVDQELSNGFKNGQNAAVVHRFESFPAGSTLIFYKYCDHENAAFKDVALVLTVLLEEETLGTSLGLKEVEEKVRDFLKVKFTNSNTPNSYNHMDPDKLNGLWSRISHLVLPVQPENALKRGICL

[10] = molecular target: Alpha-bungarotoxin (Bungarus multicinctus) (UniProt P60615); experiment: compounds binding labelled alpha-BTX control protein – biochemical, small-molecule microarray, Alexa647 label, 635/667 nm fluorescence, artefact control for SMM control protein annotation, profiling panel (AID 1117); details: alpha-BTX-A647 binding fluorescence, higher = more signal
Chain of Alpha-bungarotoxin (Bungarus multicinctus) (P60615 whole entry, looked up): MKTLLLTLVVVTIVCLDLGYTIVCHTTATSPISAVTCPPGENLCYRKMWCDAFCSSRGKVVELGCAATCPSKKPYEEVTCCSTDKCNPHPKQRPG

Albumin (Bos taurus) = Albumin (Bos taurus) (UniProt P02769); experiment: compounds binding labelled BSA control protein – biochemical, small-molecule microarray, Alexa647 label, 635/667 nm fluorescence, artefact control for SMM control protein annotation, profiling panel (AID 1118); details: BSA-A647 binding, fluorescence 635 nm, higher = more signal;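 also: score merges 667 nm emission intensity and signal-to-noise per printed compound spot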
Chain of Albumin (Bos taurus) (P02769 whole entry, looked up): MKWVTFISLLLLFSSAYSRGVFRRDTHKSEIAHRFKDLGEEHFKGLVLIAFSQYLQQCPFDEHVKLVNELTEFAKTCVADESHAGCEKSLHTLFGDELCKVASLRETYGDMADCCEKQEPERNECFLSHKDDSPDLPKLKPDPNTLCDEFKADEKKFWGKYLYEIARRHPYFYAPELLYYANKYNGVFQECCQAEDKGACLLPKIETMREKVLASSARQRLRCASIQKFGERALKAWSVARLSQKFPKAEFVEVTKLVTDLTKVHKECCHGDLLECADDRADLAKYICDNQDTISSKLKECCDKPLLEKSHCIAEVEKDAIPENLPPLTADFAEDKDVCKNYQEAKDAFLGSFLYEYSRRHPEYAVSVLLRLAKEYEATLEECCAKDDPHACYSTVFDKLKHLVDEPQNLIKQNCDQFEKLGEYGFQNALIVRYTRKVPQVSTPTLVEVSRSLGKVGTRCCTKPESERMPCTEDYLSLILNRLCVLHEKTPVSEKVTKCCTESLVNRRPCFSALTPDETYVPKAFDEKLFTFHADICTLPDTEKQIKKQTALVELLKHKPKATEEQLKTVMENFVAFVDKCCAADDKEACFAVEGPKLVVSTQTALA

[11] = probe aXIP binding to arrayed compounds – biochemical, NeuroSMM set, 635/667 nm fluorescence, primary screen (AID 1119); details: small-molecule microarray, higher = more signal, called active from +8 up or from −8 down;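 also: probe is the protein aXip251-270 applied at 1 µg/mL to compound-printed slides; binding of probe to printed compounds measured as 667 nm fluorescence plus signal to noise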
[12] = probe aNOTCH3 binding on compound microarray – biochemical, small-molecule microarray, 635/667 nm fluorescence, primary screen (AID 1120); details: higher = more signal;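 also: probe is a biotin-tagged antibody raised against NOTCH3 rather than NOTCH3 protein; score merges spot fluorescence near 667 nm with spot signal to noise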
[13] = probe aNOTCH2 binding on compound microarray – biochemical, small-molecule microarray, 635/667 nm fluorescence, primary screen (AID 1121); details: higher = more signal;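 also: score merges feature fluorescence read at 667 nm with its signal to noise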
[14] = molecular target: Carbonic anhydrase 2 (Homo sapiens) (UniProt P00918); experiment: compounds binding carbonic anhydrase 2 – biochemical, small-molecule microarray, Alexa647-labelled CAII, profiling panel (AID 1122); details: CAII-A647 binding fluorescence, higher = more signal
[15] = COS7 lysate on small-molecule microarray, probe aHis, 635 nm (AID 1123); details: COS7 cell lysate, fluorescence, higher = more signal;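 also: z-score combines 667nm fluorescence intensity with signal-to-noise per printed compound spot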
[16] = probe aLAP1 signal on lysate-treated microarray – cell lysate, small-molecule microarray, COS7 lysate, primary screen (AID 1124); details: probe aLAP1, fluorescence, higher = more signal;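 also: lysate comes from COS7 cells expressing LAP1 and is applied at 0.3 µg/mL; score merges spot fluorescence near 667 nm with signal-to-noise over triplicate slides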
Sam68 (KHDRBS1) = experiment: compounds binding KHDRBS1 protein – biochemical, small-molecule microarray, 635 nm fluorescence, primary screen (AID 1125); details: higher = more signal;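 also: score merges 667 nm channel intensity with signal to noise over triplicate slides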
[17] = system: Chordin-like protein 2 (CHRDL2); experiment: compounds binding chordin-like 2 – biochemical, small-molecule microarray, 635 nm fluorescence, primary screen (AID 1126); details: fluorescence 635 nm, higher = more signal;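 also: printed compound slides probed with Chrdl2 protein at 4 µg/mL for 1 h at 4 C; score merges 667 nm emission intensity with signal to noise over three replicate slides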
[18] = molecular target: Concanavalin-A (Canavalia ensiformis) (UniProt P02866); experiment: compounds binding concanavalin A lectin – biochemical, small-molecule microarray, Alexa647 label, 635 nm, artefact control for SMM control protein annotation, primary screen (AID 1127); details: ConA-A647 binding fluorescence, higher = more signal;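 also: z combines 667 nm emission intensity with signal-to-noise across three replicate slides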
Chain of Concanavalin-A (Canavalia ensiformis) (P02866 whole entry, looked up): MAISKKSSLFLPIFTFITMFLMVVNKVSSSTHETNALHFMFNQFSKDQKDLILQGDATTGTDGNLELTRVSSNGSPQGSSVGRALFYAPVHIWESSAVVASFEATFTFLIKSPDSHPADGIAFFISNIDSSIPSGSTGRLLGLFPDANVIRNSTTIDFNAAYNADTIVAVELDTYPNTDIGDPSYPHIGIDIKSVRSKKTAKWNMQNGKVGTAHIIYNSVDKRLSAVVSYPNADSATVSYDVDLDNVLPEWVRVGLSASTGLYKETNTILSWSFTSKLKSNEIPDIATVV

SMILES: C=CCC(OC(C)=O)[C@@H]1[C@@H](N(Cc2ccc(-c3ccccc3)cc2)C(=O)c2ccc(C)cc2)c2cc(OCCCO)ccc2N1C(=O)c1ccc2ccccc2c1 (stereo not given in full)
- composite z-score [1]: -0.129
- z-score [2]: -0.33
- composite z-score [3]: -0.103
- composite z-score [4]: 0.0626
- composite z-score [5]: 0.235
- composite z-score [6]: -0.0222
- composite z-score [7]: -0.17
- composite z-score [8]: -0.448
- composite z-score [9]: 0.202
- composite z-score [10]: 0.408
- composite z-score (Albumin (Bos taurus)): 0.608
- composite Z-score [11]: -0.46 (inactive)
- composite z-score [12]: 0.0282
- composite z-score [13]: -0.127
- composite z-score [14]: -0.104
- composite z-score [15]: 0.756
- composite z-score [16]: -0.031
- composite z-score (Sam68 (KHDRBS1)): -0.15
- composite z-score [17]: 0.0542
- composite z-score [18]: -0.328

SMILES: CCOC(=O)C[C@H]1[C@H](OC(=O)Cc2ccc3c(c2)OCO3)[C@@H](NC(=O)c2ccccc2)c2cc(OCCCO)ccc2N1C(=O)Cc1ccc(OC)cc1
- composite z-score [1]: 0.334
- z-score [2]: -1.53
- composite z-score [3]: -0.113
- composite z-score [4]: 1.04
- composite z-score [5]: 0.188
- composite z-score [6]: -0.0545
- composite z-score [7]: -0.0626
- composite z-score [8]: -0.196
- composite z-score [9]: 0.435
- composite z-score [10]: 0.774
- composite z-score (Albumin (Bos taurus)): 0.521
- composite Z-score [11]: -0.751 (inactive)
- composite z-score [12]: -0.116
- composite z-score [13]: -0.0974
- composite z-score [14]: 0.544
- composite z-score [15]: 1.04
- composite z-score [16]: -0.0337
- composite z-score (Sam68 (KHDRBS1)): 0.683
- composite z-score [17]: -0.302
- composite z-score [18]: 0.808

SMILES: COCCOC(=O)N1C(=O)[C@@]2(c3cc(C#CC4=CCCCC4)ccc31)[C@H](c1ccc(OCCO)cc1)N1[C@H](c3ccccc3)[C@H](c3ccccc3)OC(=O)[C@H]1[C@@H]2C(=O)N1CCCCCCC1
- composite z-score [1]: 0.67
- z-score [2]: -1.13
- composite z-score [3]: 0.853
- composite z-score [4]: 0.643
- composite z-score [5]: 0.758
- composite z-score [6]: 0.267
- composite z-score [7]: 1.44
- composite z-score [8]: 1.33
- composite z-score [9]: 1.91
- composite z-score [10]: 1.9
- composite z-score (Albumin (Bos taurus)): 0.263
- composite Z-score [11]: 2 (inactive)
- composite z-score [12]: 0.809
- composite z-score [13]: 0.0784
- composite z-score [14]: 0.623
- composite z-score [15]: 2.41
- composite z-score [16]: 0.903
- composite z-score (Sam68 (KHDRBS1)): 1.3
- composite z-score [17]: 0.91
- composite z-score [18]: 1.11
